# Measured values: PubChem BioAssay (NCATS)
# Values joined by “and” are separate entries in the source; they are usually repeats but may differ in a detail not shown here. Equal values may be shown once. Inconclusive results are not listed. Where a call stands in place of a potency, no number is given. Active and inactive are the calls of the source. Unless noted, the call rests on the fitted dose curve; in most records, active means well fitted curve in the direction sought with a large enough effect; inconclusive means small, poorly fitted or top-dose-only effect, or another doubt; inactive means no such curve, though single readings can be large; an effect the other way counts as inactive or inconclusive.
# How the values were obtained:
# [1] = qHTS profiling for inhibitors of Plasmodium falciparum (3D7) proliferation (AID 743322; call rule not given here;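 further: infected erythrocytes exposed to compound for 72 h before lysis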); conditions: P. falciparum 3D7 proliferation; at 28.7 µM (top of the series) unless noted
# How it was run: (§1)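 Parasite DNA was quantified by SYBR Green I fluorescence (ex 485, em 535 nm) after overnight lysis in saponin/Triton buffer at room temperature. Cultures at 0.3% parasitemia and 2.5% hematocrit were first exposed to compound for 72 h at 37 C; signals were normalised to artemisinin (0.29 uM) and vehicle wells.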
# [2] = qHTS profiling for inhibitors of Plasmodium falciparum (DD2) proliferation (AID 743323; call rule not given here); conditions: lower = more inhibition; at 28.7 µM (top of the series) unless noted
# How it was run: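 Parasite DNA quantified by SYBR Green fluorescence (ex 485, em 535 nm) after saponin/Triton lysis and overnight dark incubation. Cultures: 0.3% parasitemia, 2.5% hematocrit, 72 h, 37 C; data scaled between DMSO and 0.29 uM artemisinin.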
# [3] = qHTS profiling for inhibitors of Plasmodium falciparum (HB3) proliferation (AID 743324); conditions: Plasmodium falciparum HB3 blood-stage proliferation; at 28.7 µM (top of the series) unless noted
# How it was run: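 SYBR Green fluorescence (485 ex/535 em) of lysed cultures, incubated overnight at room temperature in the dark, quantifies parasite DNA. Infected erythrocytes at 0.3% parasitemia and 2.5% hematocrit were exposed 72 h; values normalized to DMSO and 0.29 uM artemisinin controls.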
# [4] = qHTS assay to identify small molecule inhibitors of chordoma cells - UCH-1 (AID 1259355); further: nearly all actives have a fitted effect of over 55% in size
# How it was run: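 A 48hr growth-inhibition format: each drug tested at 15 concentrations together with added auranofin, camptothecin, doxorubicin, rubitecan and topotecan, with cell viability quantified as CellTiter-Glo luminescence.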
# [5] = qHTS assay for cell viability of HEK293 cells (AID 743288); conditions: ATP luminescence (CellTiter-Glo), 18 h; max response: stronger effect = lower value; further: nearly all actives have a fitted effect of over 50% in size
# How it was run: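 Steps: plate 2,000 parental HEK293 cells per well; incubate ≥5 h, 37 C; add compounds in DMSO; incubate 18 h, 37 C; add CellTiter-Glo; wait 30 min at room temperature; read luminescence.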
# [6] = qHTS assay for cell viability of the p53RE-bla HCT-116 cell line (AID 743292); further: nearly all actives have a fitted effect of over 55% in size
# How it was run: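 CellSensor p53RE-bla HCT-116 cells, 4,000/well, preincubated 5 h at 37 C, then exposed to compounds in DMSO for 16 h at 37 C. Viability read as CellTiter-Glo luminescence (intracellular ATP) after 30 min at room temperature.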
# [7] = qHTS profiling of the MIPE4 collection as inhibitors of Plasmodium falciparum (3D7) proliferation (AID 743344; call rule not given here); conditions: P. falciparum 3D7 in erythrocytes, SYBR Green DNA fluorescence, 72 h; at 28.5 µM (top of the series)
# How it was run: as §1
# [8] = qHTS profiling of the MIPE4 collection as inhibitors of Plasmodium falciparum (DD2) proliferation (AID 743345; call rule not given here); conditions: P. falciparum Dd2 in erythrocytes, SYBR Green DNA, 72 h; at 28.5 µM (top of the series)
# How it was run: as §1
# [9] = qHTS profiling of the MIPE4 collection as inhibitors of Plasmodium falciparum (DD2) proliferation (Rep 2) (AID 743346; call rule not given here); conditions: P. falciparum Dd2 in erythrocytes, SYBR Green DNA, 72 h; at 28.5 µM (top of the series)
# How it was run: as §1
# [10] = qHTS profiling of the MIPE4 collection as inhibitors of Plasmodium falciparum (HB3) proliferation (AID 743347; call rule not given here); conditions: P. falciparum HB3 in erythrocytes, SYBR Green DNA, 72 h; at 28.5 µM (top of the series)
# How it was run: as §1
structure (smiles),measurement,setting,value
Cc1c(N)nc([C@H](CC(N)=O)NC[C@H](N)C(N)=O)nc1C(=O)N[C@H](C(=O)N[C@H](C)[C@@H](O)[C@H](C)C(=O)N[C@H](C(=O)NCCc1nc(-c2nc(C(=O)NCCCCN=C(N)N)cs2)cs1)[C@@H](C)O)[C@@H](O[C@@H]1O[C@@H](CO)[C@@H](O)[C@H](O)[C@@H]1O[C@H]1O[C@H](CO)[C@@H](O)[C@H](OC(N)=O)[C@@H]1O)c1cnc[nH]1,remaining parasite growth % (stronger effect = lower value),[1],83.7%
same,"activity, percent of control",[2],82.1%
same,"remaining proliferation (% of control), lower = more inhibition",[3],67.1%
same,Potency,[4],inactive
CCN(CC)CCOCCOC(=O)C(CC)(CC)c1ccccc1,remaining parasite growth % (stronger effect = lower value),[1],90.6%
same,"activity, percent of control",[2],50.9%
same,"remaining proliferation (% of control), lower = more inhibition",[3],65.7%
same,Potency,[4],inactive
Nc1ccc(N=Nc2ccccc2)c(N)n1,max response,[5],-23.5% (inactive) and -25.3% (inactive)
same,outcome,[6],inactive
same,Potency,[4],inactive
N[C@@H](Cc1cc(I)c(Oc2ccc(O)c(I)c2)c(I)c1)C(=O)O,max response,[5],-8.83% (inactive)
same,outcome,[6],inactive
same,Potency,[4],inactive
Cc1ccc(S(=O)(=O)NCl)cc1,max response,[5],-7.16% (inactive)
same,outcome,[6],inactive
Cc1ncc[nH]1,max response,[5],-10.6% (inactive)
same,outcome,[6],inactive
same,Potency,[4],inactive
NCCN,max response,[5],-4.96% (inactive)
same,outcome,[6],inactive
same,Potency,[4],inactive
CCOC(C)OCC,max response,[5],7.3% (inactive)
same,outcome,[6],inactive
same,Potency,[4],inactive
CC1=CCC2CC1C2(C)C (centres undefined),max response,[5],-5.13% (inactive)
same,outcome,[6],inactive
same,Potency,[4],inactive
COC(=O)c1ccccc1O,max response,[5],-4.62% (inactive) and -2.27% (inactive)
same,outcome,[6],inactive
same,Potency,[4],inactive
C=Cc1c(C)c2cc3nc(cc4[nH]c(cc5nc(cc1[nH]2)C(C)=C5CCC(=O)OC)c(CCC(=O)O)c4C)[C@@]1(C)C3=CC=C(C(=O)OC)[C@H]1C(=O)OC,remaining parasite growth % (stronger effect = lower value),[1],-0.398% [at 9.63 µM]
same,"activity, percent of control",[2],0.912% [at 9.63 µM]
same,"remaining proliferation (% of control), lower = more inhibition",[3],0.279% [at 9.63 µM]
same,Potency,[4],inactive
C=CC(C)(O)CC/C=C(\C)CCC=C(C)C (centres undefined),max response,[5],-7.81% (inactive)
same,outcome,[6],inactive
same,Potency,[4],inactive
Nc1ncnc2c1ncn2[C@H]1CC[C@@H](CO)O1,max response,[5],-8.27% (inactive) and 0.717% (inactive)
same,outcome,[6],inactive
same,Potency,[4],inactive
CC[C@H]1OC(=O)[C@H](C)[C@@H](O[C@H]2C[C@@](C)(OC)[C@@H](O)[C@H](C)O2)C(C)[C@@H](O[C@@H]2O[C@H](C)C[C@H](N(C)C)[C@@H]2O)[C@](C)(OC)C[C@@H](C)C(=O)[C@H](C)[C@@H](O)[C@]1(C)O (some centres undefined),"parasite growth, % of DMSO control",[7],19.7%
same,"parasite growth remaining, % of DMSO control (lower = more inhibition)",[8],35.4%
same,"parasite growth, % of control (lower = inhibition)",[9],38.9%
same,"growth, % of control",[10],37.4%
same,Potency,[4],inactive
C/C=C/C=C/C(=O)O,max response,[5],0.0589% (inactive)
same,outcome,[6],inactive
same,Potency,[4],inactive
